Compound activity as filed in PubChem BioAssay.
JMJD2A Tudor inh = JMJD2A Tudor domain (human) inhibition; O75164; hit rate 4.4% among 390,000; AlphaScreen JMJD2A-Tudor / H3K4me3 peptide binding; Potency, µM (highest dose often 114 µM), for inactives: at the highest dose activity change, negative = inhibition, usual class: inhibitors; note: % is set by controls: 0 for no effect and ±100 for the full control effect; nearly all actives have a fitted effect of over 50% in size
HP1b binding inh = blocks HP1-beta chromodomain binding to methylated histone tails; Potency, µM (series often up to 114 µM), without a hit: at the top dose activity change, negative = inhibition, actives largely listed as inhibitors; hit rate 0.56% among 390,000; AlphaScreen HP1-beta / biotin-H3K9me3 peptide binding; note: nearly all actives have a fitted effect of over 70% in size
Target sequence (P83916 whole entry, looked up): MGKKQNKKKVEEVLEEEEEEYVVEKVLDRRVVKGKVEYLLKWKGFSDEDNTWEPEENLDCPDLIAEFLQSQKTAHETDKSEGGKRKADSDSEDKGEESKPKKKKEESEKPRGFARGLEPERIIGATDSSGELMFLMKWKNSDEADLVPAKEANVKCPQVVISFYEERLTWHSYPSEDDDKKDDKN
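AlphaScreen: HP1-beta (50 nM) preformed 30 min with biotin-H3(1-18)K9me3 peptide (50 nM) in PBS pH 7.4, 0.01% Tween-20. Compound added for 30 min at RT, then streptavidin donor/nickel chelate acceptor beads (10 ug/mL) for 30 min.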
G9a inh = G9a (human) methyltransferase inhibition | G9a H3K9 monomethylation, AlphaScreen, 2 h | Potency, µM (doses to about 102 µM), for the others: at the highest dose activity, negative = inhibition, usual class: inhibitors | hit rate 8.8% among 350,000 | AID 504332; note: % is set by controls: 0 for no effect and ±100 for the full control effect; nearly all actives have a fitted effect of over 75% in size
Target sequence (Q96KQ7 913-1193 limits assumed): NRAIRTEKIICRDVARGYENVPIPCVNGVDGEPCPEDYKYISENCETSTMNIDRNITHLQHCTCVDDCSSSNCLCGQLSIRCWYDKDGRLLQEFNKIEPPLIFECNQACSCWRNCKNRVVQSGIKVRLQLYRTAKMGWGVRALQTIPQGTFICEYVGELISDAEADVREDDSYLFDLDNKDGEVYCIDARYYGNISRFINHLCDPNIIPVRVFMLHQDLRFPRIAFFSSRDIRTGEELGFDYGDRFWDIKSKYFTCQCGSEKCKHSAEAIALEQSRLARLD
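Step 1: enzyme (final 20 nM) with compound, 15 min RT. Step 2: substrate peptide 500 nM and SAM 20 uM, 2 h RT. Step 3: anti-H3K9me1 antibody and AlphaScreen beads, 10 min, then plate read.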
L3MBTL1 block = inhibitors of human L3MBTL1 | AlphaScreen L3MBTL1–H3K9me1 peptide binding | Potency, µM (series often up to 57.1 µM), for the others: at the highest dose activity, negative = inhibition, usual class: inhibitors | hit rate 0.66% among 230,000 | AID 485360; note: % is set by controls: 0 for no effect and ±100 for the full control effect; nearly all actives have a fitted effect of over 60% in size
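L3MBTL1 50 nM + b-AHA-H3(1-15)K9me1 75 nM, 30 min RT; compound added, 30 min RT; streptavidin donor/Ni-chelate acceptor beads 10 ug/mL each final, 30 min RT dark; AlphaScreen read.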
BAZ2B inh = BAZ2B (human) inhibition | AlphaScreen BAZ2B-H3K14Ac peptide displacement | Q9UIF8 | Potency, µM (doses to about 114 µM), for inactives: at the top dose activity change, negative = inhibition, usual class: inhibitors | AID 504333 | hit rate 4.4% among 360,000; note: % is set by controls: 0 for no effect and ±100 for the full control effect; nearly all actives have a fitted effect of over 60% in size
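AlphaScreen displacement of biotin-H3(5-23)K14Ac peptide (50 nM final) from BAZ2B (50 nM final) in PBS pH 7.4, 0.01% Tween-20; complex preformed 30 min RT, then compounds (top 110 uM) 30 min RT, beads 20 min dark.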
Sfp PPTase inh = Sfp phosphopantetheinyl transferase inhibition; Q9F4F7; AID 1490; hit rate 3.5% among 310,000; Potency, µM, for the others: largest response in the series, negative = inhibition, actives largely listed as inhibitors; Biochemical Sfp PPTase activity, qHTS;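 note: the enzyme is Sfp with the accession as filed and its product quenches rhodamine fluorescence; 0% = enzyme reaction without inhibitor and -100% = no enzyme wells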
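Buffer: 50 mM Hepes-Na pH 7.6, 10 mM MgCl2, 0.01% Nonidet P-40, 0.01% BSA. Enzyme 15 nM, pre-exposed to compound 15 min; substrates then added and fluorescence change tracked over 30 min.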
Numbers without * were called inactive; [ ] = dose if it differs, or a comment. This is a sample that favours compounds with a hit; in the whole collection about 12% have one here. Calls come from the whole dose curve; as a rule, active = well fitted curve in the direction sought with a large enough effect; inconclusive = small, poorly fitted or top-dose-only effect, or another doubt; inactive = no such curve, though single readings can be large; an effect the other way counts as inactive or inconclusive. Potency is the fitted concentration of half-maximal effect.

Results for Fc1cccc(F)c1/C=N/N1CCOCC1 ?
JMJD2A Tudor inh: -9%; HP1b binding inh: 21%; G9a inh: -44%; Sfp PPTase inh: 16%

What do the screens show for `C/C(=N\O)C(=O)C(CN1CCCCC1)CN1CCCCC1`?
JMJD2A Tudor inh: -30%; HP1b binding inh: inconclusive; G9a inh: 0.89µM*; BAZ2B inh: 8%; Sfp PPTase inh: -10%

Results for CN(C)c1ccc(Nc2nc3ccccc3n3nnnc23)cc1 ?
JMJD2A Tudor inh: 7.9µM*; HP1b binding inh: inconclusive; G9a inh: 3.2µM*; BAZ2B inh: 3.5µM*

Results for O=C(N/N=C/c1ccccn1)c1cc(-c2cccc3ccccc23)n[nH]1 ?
JMJD2A Tudor inh: inconclusive; HP1b binding inh: inconclusive; G9a inh: 29%; L3MBTL1 block: -15%; BAZ2B inh: -2%; Sfp PPTase inh: 10%

Results for Cn1c(=O)n(C)c2cc(N3CCOCC3)c(NS(=O)(=O)c3ccc(Br)cc3)cc21 ?
JMJD2A Tudor inh: -16%; HP1b binding inh: 25%; G9a inh: inconclusive; BAZ2B inh: 50µM*

What do the screens show for `Cc1ccc(S(=O)(=O)Nc2ccccc2C(=O)OC(C)C(=O)Nc2ccc3ccccc3c2)cc1[N+](=O)[O-]` (centres undefined)?
JMJD2A Tudor inh: -30%; HP1b binding inh: -1%; G9a inh: 50µM*; L3MBTL1 block: -7%; BAZ2B inh: -38%; Sfp PPTase inh: 2%

Results for CCCCC(C(=O)O)C(C)CC(=O)NNC(=O)c1ccco1 (centres undefined) ?
JMJD2A Tudor inh: -13%; HP1b binding inh: 15%; G9a inh: 6%; L3MBTL1 block: -27%; BAZ2B inh: 4%; Sfp PPTase inh: 11%

What do the screens show for `COc1ccc(S(=O)(=O)n2nc(-c3ccco3)nc2NCc2ccc(C(C)C)cc2)cc1`?
JMJD2A Tudor inh: -13%; HP1b binding inh: 50%; G9a inh: -18%[59 µM]; BAZ2B inh: -34%

Results for CN(C)c1ccc(C(C(=O)NCC2CCCO2)N(Cc2ccccc2)C(=O)c2snc(C(N)=O)c2N)cc1 (centres undefined) ?
JMJD2A Tudor inh: inconclusive; HP1b binding inh: -8%; G9a inh: -20%; BAZ2B inh: inconclusive; Sfp PPTase inh: 10%

How did CCOC(=O)Cc1c(C)nc2c(C#N)c[nH]n2c1=O do in these assays?
JMJD2A Tudor inh: -24%; HP1b binding inh: 31%; G9a inh: 79µM*; L3MBTL1 block: 0%; BAZ2B inh: -6%; Sfp PPTase inh: 17%

What do the screens show for `Nc1ccn(C2OC(CO)C(O)C2O)c(=O)n1` (centres undefined)?
Sfp PPTase inh: 10%

Results for CCCCCC(=O)N1CC2(CC(c3cccc(NC(=O)[C@@H]4CCC(=O)N4)c3)=NO2)C[C@@H]1C(N)=O (some centres undefined) ?
JMJD2A Tudor inh: -24%; HP1b binding inh: 13%; G9a inh: 0%[12.7 µM]; BAZ2B inh: 1%; Sfp PPTase inh: 9%

What do the screens show for `CCN(CC)S(=O)(=O)c1ccc2oc(Nc3ccccc3)nc2c1`?
JMJD2A Tudor inh: inconclusive; HP1b binding inh: -23%; G9a inh: 32µM*; BAZ2B inh: -24%; Sfp PPTase inh: -5%

What do the screens show for `COc1ccccc1Cc1nc2ccccc2nc1SCC(=O)Nc1cccc(Cl)c1C`?
JMJD2A Tudor inh: 7%; HP1b binding inh: 27%[57 µM]; G9a inh: 6%[59 µM]; BAZ2B inh: 3%

Results for CCOc1cc(-c2nnc(NC(=O)C3=COCCO3)o2)cc(OCC)c1OCC ?
JMJD2A Tudor inh: -10%; HP1b binding inh: 46%; G9a inh: -13%[2.33 µM]; L3MBTL1 block: 5%; BAZ2B inh: -4%

Results for COc1ccc(OC)c(-c2nnc(SCC(=O)NC3CCCCC3)o2)c1 ?
JMJD2A Tudor inh: -11%; HP1b binding inh: 60%; G9a inh: 45µM*; L3MBTL1 block: 7%; BAZ2B inh: 4%; Sfp PPTase inh: 9%

Results for COC(=O)CN1C(=O)[C@H]2[C@@H](c3ccc(C)o3)N3C(=O)CN(Cc4ccccc4)C(=O)[C@@]3(C)[C@H]2C1=O ?
JMJD2A Tudor inh: -22%; HP1b binding inh: 37%; G9a inh: 45µM*; L3MBTL1 block: 2%; BAZ2B inh: -22%; Sfp PPTase inh: 45µM*

What do the screens show for `Cc1ccc(-n2c(SCCN)nnc2-c2cccc(C)c2)cc1`?
JMJD2A Tudor inh: -16%[11.4 µM]; HP1b binding inh: 43%; G9a inh: 5%[59 µM]; BAZ2B inh: 79µM*; Sfp PPTase inh: -4%

Results for CCOC(Cn1c(SCc2cc(C(C)=O)ccc2OC)nc2ccccc2c1=O)OCC ?
JMJD2A Tudor inh: 1%; HP1b binding inh: 29%; G9a inh: 19%; L3MBTL1 block: 1%; BAZ2B inh: 2%; Sfp PPTase inh: 8%

How did CCOc1c(Br)cc(CNc2ccc(N3CCN(C(C)=O)CC3)cc2)cc1OC do in these assays?
JMJD2A Tudor inh: 50µM*; HP1b binding inh: -23%; G9a inh: 28µM*; BAZ2B inh: 40µM*; Sfp PPTase inh: -16%

How did CCOc1ccccc1NC(=O)C1CCCN(S(=O)(=O)c2cccs2)C1 (centres undefined) do in these assays?
JMJD2A Tudor inh: -5%; HP1b binding inh: 30%; G9a inh: -2%[59 µM]; BAZ2B inh: 2%

How did CC(=O)OC[C@@H]1O[C@@H](O/N=C2/C[C@@H](O)[C@@H](O)[C@@H]3[C@@H]4C(=O)N(Cc5ccc6c(c5)OCO6)C(=O)[C@H]4CC[C@@H]23)[C@H](OC(C)=O)[C@H](OC(C)=O)[C@@H]1OC(C)=O do in these assays?
Sfp PPTase inh: 7%

What do the screens show for `CCOC(=O)c1sc2cccc(F)c2c1S(=O)(=O)N1CCN(c2cccc(Cl)c2)CC1`?
JMJD2A Tudor inh: -24%; HP1b binding inh: 7%; G9a inh: 8.9µM*; BAZ2B inh: inconclusive

How did CC1=CC(=O)C(C(C)C)=C/C1=N/OC(=O)c1cccc([N+](=O)[O-])c1 do in these assays?
JMJD2A Tudor inh: -32%; HP1b binding inh: -21%; G9a inh: -16%[59 µM]; BAZ2B inh: -10%; Sfp PPTase inh: inconclusive

How did O=C(NCc1ccccn1)c1cc2n(n1)C(C(F)(F)F)CC(c1ccco1)N2 (centres undefined) do in these assays?
JMJD2A Tudor inh: -6%; HP1b binding inh: 40%; G9a inh: inconclusive; BAZ2B inh: 13%; Sfp PPTase inh: 13µM*

What do the screens show for `c1ccc(-c2cnnc(-c3ccccn3)n2)cc1`?
JMJD2A Tudor inh: 11µM*; HP1b binding inh: 34%
